CYP2C19 inh: inhibitors of human CYP2C19. CYP2C19 Supersomes, luciferin-H EGE luminescence, 30 min. inhibition, % at 5 µM. actives 21% (n = 96,000). AID 778;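 active = CYP2C19 inhibition above a set limit at 5 µM in the primary screen, cut at about 50% in these data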;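 note: plate controls were negative control wells for no effect and 2.5 mM tranylcypromine positive control for full effect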
CYP2C9 inh: inhibitors of human CYP2C9. actives 20% (n = 96,000). P11712. AID 777. CYP2C9 Supersomes, luciferin-H conversion, luminescence. inhibition, % at 5 µM;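 active = blocking of liver enzyme CYP2C9 beyond about 50% at 5 µM, limit read from the data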
Target sequence (P11712 whole entry, looked up): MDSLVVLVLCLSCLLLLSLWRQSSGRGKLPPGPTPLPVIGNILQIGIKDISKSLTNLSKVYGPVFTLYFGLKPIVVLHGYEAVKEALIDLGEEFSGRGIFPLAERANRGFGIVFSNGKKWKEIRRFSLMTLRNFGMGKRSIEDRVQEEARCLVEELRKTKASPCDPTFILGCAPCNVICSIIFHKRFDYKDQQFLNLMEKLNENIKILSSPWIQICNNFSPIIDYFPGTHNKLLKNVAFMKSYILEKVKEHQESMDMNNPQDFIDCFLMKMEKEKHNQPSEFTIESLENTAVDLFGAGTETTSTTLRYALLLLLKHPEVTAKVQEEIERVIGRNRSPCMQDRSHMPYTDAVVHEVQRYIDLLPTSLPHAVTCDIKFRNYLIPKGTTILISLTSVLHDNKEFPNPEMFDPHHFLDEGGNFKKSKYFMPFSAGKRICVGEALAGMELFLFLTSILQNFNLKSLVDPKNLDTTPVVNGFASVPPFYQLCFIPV
PostGolgi ctrl: yeast control strain growth, post-Golgi counter-screen | efflux-deficient yeast background strain, growth absorbance A615, 16 h | inhibition, % at 10 µM | actives 5% (n = 98,000) | AID 738
CYP2C9 act: activators of human CYP2C9 | P11712 | recombinant CYP2C9, luciferin-H conversion, luminescence; stronger effect = higher value; factor 1 = untreated enzyme, 0 = blocked | activation factor at 5 µM | actives 1.4% (n = 96,000);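 active = activation factor of 2 or more for CYP2C9 at a 5 µM dose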;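 note: 0 = sulfaphenazole-blocked wells and 1 = vehicle-only wells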
PostGolgi yeast: growth inhibition of a yeast mutant, post-Golgi transport screen; inhibition, % at 10 µM; post-Golgi transport phenotypic cell assay; actives 0.9% (n = 98,000);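 note: yeast cells grown in 1536-well plates; yeast grown about 18 h at 30C before absorbance read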
CYP2C19 act: increases human CYP2C19 enzyme activity; P33261; recombinant CYP2C19, luciferin-H EGE luminescence; stronger effect = higher value; 0 = fully inhibited enzyme, 1 = untreated enzyme; activation factor at 5 µM; 96,000 tested, under 10 active;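 active = activation factor of at least 2 at 5 µM in the primary screen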;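 note: 0 = wells with 2.5 mM tranylcypromine and 1 = vehicle-only wells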
An asterisk follows results filed as active; . = no result given. Only some compounds are listed: those with a hit (about 32% of all), similar ones and a draw of the others. Cut-off read from the data, not from the text of the source, unless noted: active = inhibition above about 30%; inactive = the rest.

SMILES	CYP2C19 inh	CYP2C9 inh	PostGolgi ctrl	CYP2C9 act	PostGolgi yeast	CYP2C19 act
CNc1cnn(-c2ccc(C)cc2)c(=O)c1Cl	4	-7	9	1.1	-2	1
Cn1c(SCc2nc(-c3cccs3)no2)nnc1C1CCCCC1	78*	46	10	0.5	-7	0.2
O=C(Oc1ccc(=O)n(-c2ccccc2)n1)c1cccc(Cl)c1	16	7	-1	0.9	-6	0.8
COc1ccc(N2CC(O)=C(c3n(C)c4ccccc4[n+]3C)C2=N)cc1	-13	-11	16	1.1	-7	1.1
Cc1ccc(C(=O)Nc2cc(C(F)(F)F)ccc2N2CCCCC2)cc1[N+](=O)[O-]	46	26	7	0.7	-5	0.5
CCOC(=O)c1ccc(N=Cc2nc(-c3ccccc3)oc2OC(C)=O)cc1	32	50*	3	0.5	3	0.7
c1ccc(COc2ccc(OCCCCN3CCCCC3)cc2)cc1	-3	-10	12	1.1	0	1
COC(=O)c1sc2ccccc2c1NC(=O)c1cccs1	35	60*	9	0.4	1	0.7
CCC(C)[C@H](NC(=O)NCCCc1ccccc1)C(=O)OC (some centres not stated)	19	5	5	0.9	12	0.8
COc1ccc(S(=O)(=O)N(CC(=O)NCCCN(C)C)c2ccc(C)cc2)cc1OC	-3	-1	-13	1	6	1
NS(=O)(=O)c1ccc(NCc2ccccc2OCc2ccc(F)cc2)cc1	31	78*	29	0.2	-4	0.7
CCOc1ccc(S(=O)(=O)N(C)c2ccc(OCC(=O)N3CCOCC3)cc2)cc1	25	74*	19	0.3	4	0.7
COc1ccc2c(c1)nc(SCC(=O)c1ccc(Br)s1)n2C	72*	51*	6	0.5	6	0.3
COc1ccc(OCCSc2nnc3sc4ccccc4n23)cc1	47	0	1	1	38*	0.5
Cn1c(=O)c2c(nc(SCCOc3ccc4ccc(=O)oc4c3)n2C)n(C)c1=O	1	2	.	1	.	1
Cn1c(-c2sc(=S)n(-c3ccccc3)c2N)nc2ccccc21	-9	-7	13	1.1	1	1.1
Cc1cccc(N(CC(=O)NC2CCCC2)C(=O)CS(=O)CC(=O)Nc2ccc3c(c2)OCO3)c1 (configuration not stated)	35	88*	7	0.1	0	0.7
CC1CCN(C(=O)CSc2nnc(-c3ccc(S(=O)(=O)N4CCOCC4)cc3)n2C)CC1	.	.	-9	.	-4	.
COC(=O)c1ccccc1OCCOc1ccccc1C(=O)OC	62*	47	7	0.5	2	0.4
CC(=O)Nc1cccc(OCC(=O)Nc2ccccc2)c1	34	-26	10	1.3	-1	0.7
COc1ccc(OCC(O)Cn2c(Nc3ccccc3)nc3c2c(=O)n(C)c(=O)n3C)cc1 (configuration not stated)	34	44	-1	0.6	20	0.7
S=c1[nH]nc(-c2ccco2)n1/N=C/C=C/c1ccccc1	28	46	15	0.5	1	0.7
COc1ccc2c(-c3ccccc3)cc3nnnn3c2c1	42	39	16	0.6	25	0.6
CC(C)Cn1c(SCc2nc3ccccc3c(=O)[nH]2)nc2ccccc2c1=O	55*	80*	1	0.2	-14	0.4
COc1ccc(CN(CC2CCCO2)S(=O)(=O)c2ccc(C(=O)O)cc2)cc1OC (configuration not stated)	-13	-12	5	1.1	5	1.1
SMILES	CYP2C19 inh	CYP2C9 inh	PostGolgi ctrl	CYP2C9 act	PostGolgi yeast	CYP2C19 act
O=C(NCc1ccccn1)c1cn(CCc2ccccc2)nn1	-5	-13	9	1.1	3	1
COc1ccc(-c2cc(OC)c3c(C)oc(C)c3c(=O)c2)cc1OC	85*	99*	5	0	-4	0.2
O=S(=O)(NC1c2cccc3cccc(c23)C1N1CCN(CCO)CC1)c1ccccc1 (configuration not stated)	38	24	8	0.8	-6	0.6
Cc1ccc(NS(=O)(=O)c2ccc(NC(=O)[C@@H]3CCCC[C@@H]3C(=O)O)cc2)c(C)c1	13	18	14	0.8	-3	0.9
COc1ccc(Oc2nc(SC)nc3ccccc23)cc1	1	-6	6	1.1	8	1
COc1ccc(Nc2ncnc3c2cnn3Cc2ccccc2)cc1	55*	44	.	0.6	.	0.4
COc1ccc(CN(C)C2CCCCC2)cc1	64*	-29	2	1.3	-8	0.4
COC(=O)c1ccccc1S(=O)(=O)N(Cc1ccco1)Cc1cc2cc(OC)ccc2[nH]c1=O	68*	45	7	0.5	-1	0.3
CCOC(=O)N1CCN(S(=O)(=O)c2c(C)[nH]c(=O)[nH]c2=O)CC1	20	-39	5	1.4	10	0.8
CNC(=S)N1N=C(c2ccc(Br)cc2)CC1c1ccc(Br)cc1 (configuration not stated)	98*	95*	33*	0.1	-11	0
CN(C)c1ccc(C(c2nnnn2CCOC(=O)Nc2ccc(Cl)cc2)N2CCOCC2)cc1 (configuration not stated)	93*	87*	34*	0.1	-1	0.1
Cn1c(=O)c2ncn(CC(=O)NCCOc3ccccc3)c2n(C)c1=O	-13	-12	1	1.1	30*	1.1
CCCCC1CCC(C(=O)Nc2ccc(S(=O)(=O)Nc3nccs3)cc2)CC1 (configuration not stated)	-8	22	2	0.8	-2	1.1
CCCCN(CCCC)S(=O)(=O)c1ccc2oc(C(=O)N3CCOCC3)c(C)c2c1	21	49	15	0.5	0	0.8
CC(C)NC(=O)Cn1c(SCC(=O)N2CCCc3ccccc32)nc2ccccc21	58*	85*	2	0.2	23	0.4
C=CCn1c(SCC(=O)c2[nH]c(C)c(C(C)=O)c2C)nnc1-c1ccncc1	86*	24	1	0.8	-9	0.1
Cc1ccccc1-c1nnc(SCc2ccccc2)o1	73*	59*	5	0.4	-4	0.3
COc1cccc(NC(=O)Cc2cccs2)c1	51*	21	16	0.8	-4	0.5
CN1CCCN(C(=O)c2ccc(Cl)c(S(=O)(=O)N(C)c3ccccc3)c2)CC1	-10	30	-1	0.7	-9	1.1
O=C1CCC(C(=O)OCc2ccccc2)N1 (configuration not stated)	2	-1	11	1	-5	1
CC(C)N(C(=O)CSc1nnc(CN2CCCCCC2=O)n1-c1ccccn1)C(C)C	-3	-9	3	1.1	-4	1
Cc1ccc(C(CC(=O)NCc2ccco2)c2ccccc2)c(O)c1 (configuration not stated)	61*	46	8	0.5	1	0.4
CCOC(=O)COn1c(=O)c(=O)n(O)c2ccccc21	99*	90*	6	0.1	-4	0
COC(=O)c1ccc(CSc2nc(C)nc3c2c(=O)n(C)c(=O)n3C)o1	.	.	2	.	3	.
CCCOc1ccc(OCCSc2ncccn2)cc1	47	50*	3	0.5	12	0.5
